Compound activity (PubChem BioAssay)
Only some compounds are listed: those with a hit (about 19% of all), similar ones and a draw of the others.
Shiga inhibitor: blocks Shiga toxin action in Vero cells. hit rate 9.2% among 290,000. inhibition, % at 38.7 µM. AID 2315. Vero cells, Shiga toxin protein synthesis inhibition reporter; in the data active means inhibition mostly above about 28%, no sharp cut-off; inactive means mostly below about 43%; further: 0% is about no effect
Cycloheximide cs: counter-screen for Shiga toxin inhibitors: cycloheximide protein synthesis inhibition | cell reporter, cycloheximide protein synthesis inhibition counterscreen | max response, % | hit rate 12% among 300,000 | AID 2314; in the data active means max response mostly above about 13%, no sharp cut-off; inactive means mostly below about 14%; further: read at 38.3 µM for the half of the compounds with a filed dose; 0% is about no effect
MARV entry inh: Marburg virus entry inhibition. hit rate 1.8% among 300,000. Potency, µM (titrated, usually from 37.8 µM), without a hit: at the top dose activity change, negative = inhibition, usual class: inhibitors. Marburg virus pseudotyped entry inhibition, cell reporter; calls by dose curve; tested in HEK293 cells; further: potency means the concentration at half of the fitted maximal effect; on the % scale 0 is the no-effect control and ±100 the full control effect
Pf growth 96h: inhibits malaria parasite growth, 96 h | Potency, µM (highest dose often 28.7 µM), inactives show at the highest dose activity change, negative = inhibition, hits mostly inhibitors | P. falciparum luciferase reporter growth, 96 h | hit rate 6.9% among 320,000; further: potency means the concentration at half of the fitted maximal effect; on the % scale 0 is the no-effect control and ±100 the full control effect
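Infected RBCs, 2% Hct / 0.05% parasitemia final; luciferase-reporter P. falciparum; cpd 96 h, 37 C, 5% CO2; luciferase detection reagent; luminescence.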
LASV entry inh: Lassa virus entry inhibition. hit rate 1.2% among 300,000. AID 540256. Potency, µM (series often up to 37.9 µM), without a hit: top-dose activity change, negative = inhibition, usual class: inhibitors. Lassa virus pseudotype entry inhibition, cell reporter; calls by dose curve; tested in HEK293 cells; further: potency means the concentration at half of the fitted maximal effect; on the % scale 0 is the no-effect control and ±100 the full control effect; nearly all actives have a fitted effect of over 50% in size
Pf growth 48h: P. falciparum growth inhibition at 48 hours (one generation); hit rate 5.9% among 310,000; P. falciparum luciferase growth in erythrocytes, 48 h; Potency, µM (highest dose often 28.7 µM), for inactives: at the highest dose activity change, negative = inhibition, most hits filed as inhibitors; AID 504832; further: potency means the concentration at half of the fitted maximal effect; on the % scale 0 is the no-effect control and ±100 the full control effect
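Luciferase-expressing parasites in RBCs, 2% Hct / 0.1% parasitemia final; RPMI 1640 + 0.5% Albumax; 37 C, 5% CO2, one generation; luminescence read-out, lower signal = inhibition.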
Active calls of the source: *; ? = inconclusive; / = no result shown; [ ] = dose if it differs, or a comment. Unless noted, the call rests on the fitted dose curve; in most records, active means well fitted inhibition curve with a large enough effect; inconclusive means small, poorly fitted or top-dose-only effect, or another doubt; inactive means no such curve, though single readings can be large or run the other way.

SMILES | Shiga inhibitor | Cycloheximide cs | MARV entry inh | Pf growth 96h | LASV entry inh | Pf growth 48h
COc1ccccc1NC(=O)c1cc2ccc(O)cc2o/c1=N\O | 60 | 23 | -26% | -92% | -22% | 6%
O=C(Nc1ncc2c(n1)-c1ccccc1CC2)c1cccs1 | 64 | 28* | ? | ? | -24%[46.1 µM] | ?
COc1ccc(C(=O)/C=C/Nc2ccc([N+](=O)[O-])cc2C)c(OC)c1 | 4 | 2 | -6% | 50% | 17% | 32%
CC1CCCN(C(=O)c2cc3c(=O)n4ccccc4nc3s2)C1 (centres undefined) | 78* | 34* | -11%[46.1 µM] | -2% | -25%[46.1 µM] | 117%
COc1cc(C(=O)OC2C[C@H]3CC[C@@H](C2)N3)ccc1O (some centres undefined) | -5 | -1 | / | ? | / | 12µM*
O=C(NCCCN1CCCC1=O)c1cc(COc2ccc(F)cc2F)on1 | 2 | 16 | / | ? | / | -10%
O=C(NCc1nc2ccccc2[nH]1)C1=C[C@@H](c2ccc3c(c2)OCO3)C[C@@H](OCc2ccc(CO)cc2)O1 | 16 | 2 | / | ? | / | 9.3µM*
CCOC(=O)C1=C(N)n2c(s/c(=C/c3ccco3)c2=O)=C(C(=O)OCC)C1c1ccco1 (centres undefined) | / | / | -18% | / | / | /
COc1ccc2c(c1)c1c(c(=O)n(CCc3ccccc3)c(=O)n1Cc1ccccc1)n2C | / | / | / | / | 17%[46.1 µM] | /
O=Cc1ccc(-c2nc3ccccc3s2)o1 | 61* | 29* | 1%[46.1 µM] | 41% | -19%[46.1 µM] | 101%
COc1ccc(OC)c(C2C(C#N)=C(N)Oc3c2c(C)nn3-c2ccc(C)cc2)c1 (centres undefined) | -6 | -4 | -14% | 21% | 0% | 3%
COc1ccc(CC(=O)NCC(c2ccc(OC)cc2)N(C)C)cc1 (centres undefined) | -4 | 5 | / | -29% | / | ?
CCC(=O)Nc1cc(OC)c(NC(=O)c2ccccc2)cc1OC | -4 | -1 | 16% | 21% | 6% | -17%
CCO[C@@H]1OC(C(=O)N2CCN(Cc3ccc4c(c3)OCO4)CC2)=C[C@H](c2ccc(C(F)(F)F)cc2)[C@H]1CCCO | -7 | 0 | / | 2.3µM* | / | 1.5µM*
COc1ccc(Nc2nnc(-c3ccncc3)s2)cc1Cl | 71* | 49* | / | ? | / | 7%
CC1CC(C)(C)Nc2ccc(N=O)cc21 (centres undefined) | 79* | 51* | / | -1% | / | ?
NC(=O)CCC(NS(=O)(=O)c1ccc(Cl)cc1)C(=O)NCC1CCCCC1 (centres undefined) | -17 | -3 | ? | 17% | / | -4%
CC(c1ccc(F)cc1)n1cc(C(=O)NCc2ccc3c(c2)OCO3)nn1 (centres undefined) | -13 | -2 | 8% | / | 4% | 22%
Cc1ccc(NC(=O)Cn2nnc3ccccc32)cc1 | 68* | 37* | 13%[46.1 µM] | -24% | -2%[46.1 µM] | 96%
O=C(CSc1nccc(=O)[nH]1)c1cc2ccccc2o1 | 47* | 34* | / | 14% | / | 25%
CCCNC(=O)c1ccc(N2CCC3(CC2)CC(c2ccccc2)=NO3)c(NC(=O)c2ccccc2)c1 | -3 | -3 | / | 5.9µM* | / | ?
c1ccc(Cn2ncc3c(N4CCCCC4)ncnc32)cc1 | -7 | 0 | 6% | ? | 4% | ?
COc1ccc(OC)c2[nH]c(=O)c(CCNC(=O)Cc3cccs3)cc12 | -7 | -2 | / | -7% | / | -9%
CCCN(CC(=O)Nc1ccccc1C)C(=O)COC(=O)c1cnc(C)cn1 | / | / | -23%[46.1 µM] | / | -8% | /
O=C(NCCc1cccc(Cl)c1)c1cccs1 | 101* | 67* | ? | ? | -8%[46.1 µM] | 64%
SMILES | Shiga inhibitor | Cycloheximide cs | MARV entry inh | Pf growth 96h | LASV entry inh | Pf growth 48h
NC(=O)C1CCN(C(=O)Cc2ccc([N+](=O)[O-])cc2)CC1 | -13 | -4 | 15% | 134% | 2% | 18%
Cc1cccc(CNC(=O)c2ccccc2N)c1 | 33 | 20* | 15% | / | -9% | 12%
COc1ccccc1C(=O)N1CCC(N2CCN(c3ccccc3)CC2)CC1 | -4 | -3 | 9%[46.1 µM] | ? | -5% | ?
COc1ccc2cc(C(=O)NCc3ccccc3)c(=O)oc2c1 | 43* | 13* | / | ? | / | 103%
COc1ccccc1N=C(C)C1=C(O)CSC1=O | 33 | 8 | ? | / | 7% | 7%
CC1CCCCN1N=Nc1nc2c([nH]1)c(=O)n(C)c(=O)n2C (centres undefined) | / | / | -3%[46.1 µM] | / | -11%[46.1 µM] | /
Cc1ccccc1CN1c2ccccc2-c2nc(SCC(=O)Nc3cc(F)ccc3F)ncc2S1(=O)=O | / | / | / | / | -28%[46.1 µM] | /
COc1ccccc1C(=O)COC(=O)c1cc([N+](=O)[O-])ccc1N1CCOCC1 | / | / | ? | ? | -10% | 4.7µM*
CC(C)(C)NC(=O)NC(=O)CSc1nnc(COc2ccccc2Cl)o1 | 40 | 15* | ? | / | 3% | 25%
CC1CCCN(C(=O)COC(=O)CSc2ccc(C(N)=O)cc2[N+](=O)[O-])C1 (centres undefined) | / | / | 4%[46.1 µM] | 9% | 1% | 6%
COc1ccc(-c2cc(C(=O)NN)n(-c3ccccc3)n2)cc1 | 78* | 25* | ? | ? | -15% | 25%
C/C(=N/NC(=O)c1ccc(Br)o1)c1ccncc1 | 60* | 74* | 8% | 13% | ? | 51%
COC(=O)c1sc(-c2ccc(C(C)(C)C)cc2)cc1NC(=O)CSCC(=O)O | 94 | 15* | / | -5% | / | 29%
CC(Sc1ccc(S(=O)(=O)N2CCOCC2)cn1)C(=O)Nc1ccc(Cl)cc1Cl (centres undefined) | / | / | / | ? | / | 12µM*
O/N=C\c1cnc(N2CCN(c3ccccc3)CC2)s1 | 68* | 42* | / | 117% | / | 66%
CC(=O)Nc1ccc(/C(C)=N/Nc2nc(Nc3cccc4ccccc34)nc(N3CCOCC3)n2)cc1 | 5 | 9 | 1.4µM* | ? | ? | 13µM*
CCC(C)NC(=O)c1c(N)n(/N=C/c2cccnc2)c2nc3ccccc3nc12 (centres undefined) | 61 | 4 | 26µM* | ? | -37% | ?
Cc1ccccc1NC(=O)CN1C(=O)NC(C)(c2ccc3c(c2)OCO3)C1=O (centres undefined) | -7 | 0 | 1% | / | 1% | -3%
C/C(=N\NC(=O)c1cccc(S(=O)(=O)N2CCCC2)c1)c1ccco1 | 19 | 7 | 3%[46.1 µM] | -12% | 3% | -47%
CCOC(=O)CSc1nc2c(c(=O)n1-c1ccc(OCC)cc1)SCC2 | -10 | -2 | -1% | / | 1% | -16%
CCN(CC)CCn1c(NCc2cc(OC)ccc2OC)nc2ccccc21 | 11 | 9 | ? | ? | 14% | ?
COc1cc(CN2CCc3ccccc3C2)ccc1O | 54* | 30* | / | 7% | / | 3%
CC1=CCC2C(=O)N(c3ccc(C(=O)Nc4ccccc4Cl)cc3)C(=O)C2C1 (centres undefined) | -5 | 2 | / | 12% | / | 17%
CC1=NN(C(=O)c2ccc(C)cc2)C(O)(C(F)(F)OC(F)(F)F)C1 (centres undefined) | 72* | 31* | -28% | ? | 22% | ?
O=C(Cc1ccc(S(=O)(=O)N2CCCC2)s1)Nc1nc2c(s1)CCCC2 | 46* | 28* | -19% | -1%[5.75 µM] | -25% | ?
CN1c2cc(Cl)ccc2-c2nc(SCC(=O)Nc3ccc(F)cc3F)ncc2S1(=O)=O | / | / | / | / | -7%[46.1 µM] | /
CS(=O)(=O)N(CC(=O)NCCC1=CCCCC1)c1ccc2c(c1)OCO2 | -19 | -2 | -4% | -5% | ? | 4.1µM*
